Our source for the Potency, outcome and activity change, negative = inhibition values is PubChem BioAssay (NCATS).

The subject of assay [1] is Zika virus NS2B-NS3 protease (unlinked complex). Nature of the assay: Primary screen GU Rhodamine qHTS for Zika virus inhibitors: Unlinked NS2B-NS3 protease assay (AID 1347159). Also: nearly all actives have a fitted effect of over 60% in size. Also: potency is read from the fitted curve at half-maximal effect. As to activity change, negative = inhibition: % is scaled to controls: 0 for no effect and ±100 for the full control effect. As to conditions: Recombinant ZIKV NS2B-NS3 protease, Rhodamine110 substrate fluorescence; series mostly up to 107 µM. In a few lines:
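Percent inhibition came from the 15-min rise in Rhodamine110 fluorescence (1.5 microM substrate, ~15% conversion), normalized to no-inhibitor and no-enzyme wells and Hill-fitted. Unlinked protease, 25 nM, pH 8.0 Tris buffer; compounds up to 114 microM, 15-min preincubation.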

Assay [2] can be described thus: Confirmatory screen GU Rhodamine qHTS for Zika virus inhibitors qHTS (AID 1347157). Also: nearly all actives have a fitted effect of over 70% in size. Also: potency is read from the fitted curve at half-maximal effect.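 As to activity change, negative = inhibition: plate controls were no-inhibitor wells for no effect and no-enzyme wells for full effect.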 As to conditions: purified enzyme assay, Rhodamine110 substrate fluorescence, 15 min; series mostly up to 114 µM. The method in brief:
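Compounds, tested up to 114 microM, were incubated for 15 minutes with 25 nM unlinked NS2B-NS3 protease at pH 8.0. Cleavage of 1.5 microM Rhodamine110 substrate was then followed by fluorescence for 15 minutes.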

Assay [3] deals with Zika virus NS2B-NS3 protease (linked construct). Nature of the assay: Primary screen NINDS Rhodamine qHTS for Zika virus inhibitors (AID 1347160). Also: nearly all actives have a fitted effect of over 55% in size. Also: potency is read from the fitted curve at half-maximal effect. As to activity change, negative = inhibition: % is scaled to controls: 0 for no effect and ±100 for the full control effect. As to conditions: purified NS2B-NS3 protease, Rhodamine110 substrate fluorescence; series mostly up to 57.1 µM. The method in brief:
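Rhodamine110-peptide cleavage (1.5 µM substrate) by 25 nM linked NS2B-NS3 enzyme at pH 8.0 (Tris, Tween 20), after 15 min RT preincubation with compounds; 15-min fluorescence change normalized to controls and Hill-fitted.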

Assay [4] can be described thus: Confirmatory screen NINDS Rhodamine qHTS for Zika virus inhibitors (AID 1347161). Also: nearly all actives have a fitted effect of over 60% in size. Also: potency is read from the fitted curve at half-maximal effect.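 As to activity change, negative = inhibition: purified Zika NS2B-NS3 protease with linked NS2B cofactor domain and Rhodamine110 peptide substrate; plate controls were no-inhibitor control for no effect and no-enzyme control for full effect.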 As to conditions: purified enzyme assay, Rhodamine110 substrate fluorescence, 15 min; series mostly up to 114 µM. The method in brief:
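Percent inhibition, normalized to uninhibited and enzyme-free controls, is fitted to a 4-parameter Hill equation. Fluorescence change comes from a 15-min cleavage of 1.5 microM bis-peptide Rhodamine110 substrate by 25 nM linked NS2B-NS3 at room temperature.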

Assay [5] concerns Zika virus NS2B-NS3 protease (linked construct). Briefly: Confirmatory screen NINDS AMC qHTS for Zika virus inhibitors (AID 1347152). Also: nearly all actives have a fitted effect of over 70% in size. Also: potency is read from the fitted curve at half-maximal effect.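 As to activity change, negative = inhibition: AMC fluorescence gain from cleaved Bz-Nle-KRR-AMC substrate over 15 min; top concentration of the series differs between compounds; 0% = no-inhibitor control and -100% = no-enzyme control.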 The settings on record: Purified linked NS2B-NS3, AMC substrate fluorescence; series mostly up to 56.6 µM. The method in brief: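 In this dose-response qHTS, AMC release from 10 microM Bz-Nle-KRR-AMC by 1 nM linked protease is measured over 15 minutes (about 20% conversion) at pH 8.0. Percent inhibition is fitted to a 4-parameter Hill curve.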

Assay [6] concerns Zika virus NS2B-NS3 protease (linked). Nature of the assay: 384 well plate NINDS AMC confirmatory qHTS for Zika virus inhibitors (AID 1347163). Also: nearly all actives have a fitted effect of over 50% in size. Also: potency is read from the fitted curve at half-maximal effect.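 As to activity change, negative = inhibition: linked protease at 5 30 or 60 nM final depending on run; fluorescence of AMC released from Ac-VKTGKR-AMC peptide cleaved by the protease; top concentration of the series differs between compounds; 0% = no-inhibitor control and -100% = no-enzyme control.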 As to conditions: Recombinant NS2B-NS3 protease, Ac-VKTGKR-AMC fluorescence; series mostly up to 100 µM. The method in brief:
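Enzyme (5, 30 or 60 nM final) first met test compounds for ~15 min. The AMC-tagged peptide Ac-VKTGKR-AMC followed at 30 microM. Fluorescence was then recorded at 25 min and scaled against no-enzyme and no-inhibitor wells.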

Assay [7] has as its system Zika virus NS2B-NS3 protease (linked construct). Nature of the assay: 384 well plate NINDS Rhodamine confirmatory qHTS for Zika virus inhibitors (AID 1347164). Also: nearly all actives have a fitted effect of over 65% in size. Also: potency is read from the fitted curve at half-maximal effect.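 As to activity change, negative = inhibition: top concentration of the series differs between compounds; plate controls were no-inhibitor control for no effect and no-enzyme control for full effect.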 As to conditions: rhodamine-110 peptide substrate fluorescence; series mostly up to 100 µM. The method in brief: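 Compounds are incubated about 15 minutes with linked protease (5, 30 or 60 nM final). Rhodamine 110-tagged Ac-LKRR substrate (10 microM final) is added and fluorescence measured after 25 minutes.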

The target of a further assay is Furin (Homo sapiens) (UniProt P09958). Nature of the assay: Furin counterscreen qHTS for Zika virus inhibitors (AID 1347149). Also: potency is read from the fitted curve at half-maximal effect; nearly all actives have a fitted effect of over 70% in size. The settings on record: furin enzymatic counterscreen, fluorogenic substrate; series mostly up to 114 µM. The method in brief:
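Counterscreen measures cleavage of 2 microM BOC-RVRR-AMC, below its ~15 microM Km, by 5 nM full-length human furin at pH 7.0 after a 15-min compound preincubation. Inhibition derives from the 15-min fluorescence increase at 37C.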

A short description of assay [8]: ZIKV-mCherry secondary qHTS for Zika virus inhibitors (AID 1347158). Also: potency is read from the fitted curve at half-maximal effect. The settings on record: Vero cells, ZIKV-mCherry infection imaging, 48-72 h; series mostly up to 49.2 µM. In a few lines:
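This orthogonal imaging screen measured ZIKV-mCherry infection of Vero cells exposed to compound, MOI 1, 48-72 h. Percent infection came from segmented nuclei scored mCherry-positive above 3 SD of negative controls.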

Assay [9] concerns Zika virus NS2B-NS3 protease (unlinked). Nature of the assay: Optimization of GU AMC qHTS for Zika virus inhibitors: Unlinked NS2B-NS3 protease assay (AID 1347151).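 Also: 0% = no-inhibitor control and -100% = no-enzyme control; nearly all actives have a fitted effect of over 80% in size.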 As to conditions: recombinant ZIKV NS2B-NS3 protease, fluorogenic AMC substrate; series mostly up to 52.5 µM. The method in brief:
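Percent inhibition is derived from the 15-min change in AMC fluorescence, normalized against no-inhibitor and no-enzyme controls, then fitted to a 4-parameter Hill curve. Aprotinin was the intraplate control.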

Inconclusive results are not listed. Values without a mark were called inactive. Activity calls are given as the source filed them. Calls follow the shape of the dose curve; as a rule, active = well fitted curve in the direction sought with a large enough effect; inconclusive = small, poorly fitted or top-dose-only effect, or another doubt; inactive = no such curve, though single readings can be large; an effect the other way counts as inactive or inconclusive.

Sequence of Furin (Homo sapiens) (P09958 whole entry, looked up): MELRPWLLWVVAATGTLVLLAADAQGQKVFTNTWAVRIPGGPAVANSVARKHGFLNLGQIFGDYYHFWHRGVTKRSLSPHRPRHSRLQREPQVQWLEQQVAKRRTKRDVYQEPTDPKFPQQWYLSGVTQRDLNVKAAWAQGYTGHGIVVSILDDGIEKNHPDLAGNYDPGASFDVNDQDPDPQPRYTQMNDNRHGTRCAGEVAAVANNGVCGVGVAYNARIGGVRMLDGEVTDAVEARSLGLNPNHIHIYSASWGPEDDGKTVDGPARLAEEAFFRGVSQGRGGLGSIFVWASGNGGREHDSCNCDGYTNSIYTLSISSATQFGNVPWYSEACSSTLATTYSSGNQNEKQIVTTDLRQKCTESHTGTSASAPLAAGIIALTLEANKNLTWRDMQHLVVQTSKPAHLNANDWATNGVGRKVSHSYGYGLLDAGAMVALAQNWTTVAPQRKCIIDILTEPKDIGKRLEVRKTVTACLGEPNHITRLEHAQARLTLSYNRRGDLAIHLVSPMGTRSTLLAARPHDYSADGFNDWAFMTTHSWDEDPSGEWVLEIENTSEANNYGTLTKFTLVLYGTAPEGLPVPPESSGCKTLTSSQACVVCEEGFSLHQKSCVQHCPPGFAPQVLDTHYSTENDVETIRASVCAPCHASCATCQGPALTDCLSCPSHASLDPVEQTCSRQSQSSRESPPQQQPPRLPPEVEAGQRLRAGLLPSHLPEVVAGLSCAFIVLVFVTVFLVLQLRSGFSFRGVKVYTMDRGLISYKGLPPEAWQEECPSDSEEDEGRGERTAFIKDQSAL

Turning to `C=C1C[C@]23C[C@H]1CC[C@H]2C1=C[C@H]2OC(=O)[C@@](C)([C@H]1[C@@H]3C(=O)O)[C@H]2O`, the Potency entry in [1] is “inactive”. Regarding `OC/C=C/C=C/[C@H]1Cc2cc(O)cc(O)c2O1`, the values for the Potency in assay [2], in assay [1] and in assay [4] were 22.1 µM (active), 39.8 µM (active) and 27.8 µM (active), respectively. The Potency entry in assay [3] was “inactive”.

With `CCCCCCOc1cc2c(cc1N(C)c1ncc(C(=O)O)cn1)C(C)(C)CCC2(C)C`, the Potency was 31.2 µM (active) in assay [5]; 6.98 µM (active) in [2]; 3.98 µM (active) in [1]; 7.94 µM (active) in assay [3]; 4.41 µM (active) in assay [4]; 8.91 µM (active) in assay [6]. Moreover, the Potency in [7] is 3.16 µM (active).

Regarding `CC(C)c1cccc2c(-c3ccccc3)cc(-c3ccc(-c4ccc(C(=O)O)cc4)[nH]3)nc12`, the Potency is 39.3 µM (active) with Furin (Homo sapiens); 44.1 µM (active) in [5]; 1.97 µM (active) in assay [2]; 7.08 µM (active) in [8]; 3.55 µM (active) in assay [1]; 7.08 µM (active) in assay [3]. For the same molecule, in assay [4], the Potency is 2.21 µM (active). Also, the Potency result in assay [6] and in [7] was “inactive” each time.

`CC1(C)CC[C@]2(C(=O)O)CC[C@]3(C)C(=CCC4[C@@]5(C)C[C@@H](O)[C@H](O)C(C)(C)C5CC[C@]43C)C2C1` (stereo not given in full): the Potency in assay [2] is 8.57 µM (active); in assay [1], 14.1 µM (active); in [3], 10 µM (active); in assay [4], 6.07 µM (active); in assay [6], 56.2 µM (active); in [7], 6.31 µM (active). On to `CC[C@]1(O)CC2CN(CCc3c([nH]c4ccccc34)[C@@](C(=O)OC)(c3cc4c(cc3OC)N(C)[C@H]3[C@@](O)(C(=O)OC)[C@H](OC(C)=O)[C@]5(CC)C=CCN6CC[C@]43[C@@H]65)C2)C1` (stereo not given in full), for which the outcome in assay [9] was inactive. Also, in assay [3], the Potency entry is “inactive”.

With `O=S(=O)(c1ccccc1)c1cnc2c(N3CCNCC3)cccc2c1`, the Potency entry in [2] and in assay [4] was “inactive” throughout. Take `C=C[C@H]1[C@H](O[C@@H]2O[C@H](CO)[C@@H](O)[C@H](O)[C@H]2O)OC=C(C(=O)OC)[C@H]1CCOC(=O)c1cc(O)c(O)c(O)c1`: the Potency entry in assay [5] was “inactive”. Also, the figures for the Potency in assay [1], in assay [3] and in assay [4] were 15.8 µM (active), 8.91 µM (active) and 10.8 µM (active), respectively. Turning to `c1ccc(N2CCN(CCc3nn[nH]n3)CC2)cc1`, the Potency entry in assay [1] is “inactive”. The same measure, in the same setting: the result for `C/C=C/C=C/C(O)=C1\C(O)=C(C)C(=O)[C@@]2(C)OC(=O)[C@@](C)(NC(=O)/C=C/C(=O)O)[C@@H]12` reads “inactive”.

Take `CS(=O)(=O)c1ccc([C@H](CC2CCCC2)C(=O)Nc2nccs2)cc1`: in assay [1], the Potency entry was “inactive”. On to `COc1cc(/C=C/C(=O)OC[C@H]2O[C@@](CO)(O[C@H]3O[C@H](CO)[C@@H](O)[C@H](O)[C@H]3O)[C@@H](OC(=O)/C=C/c3ccc(O)c(OC)c3)[C@@H]2O)ccc1O`, for which the Potency result in assay [1] is “inactive”. The same measure, in the same setting: the entry for `CN(C)c1ccc2c(c1)OC(N)=C(C#N)C2c1cccc(C(F)(F)F)c1` (stereo not given) is “inactive”; for `CCc1cc(CN2CC(C(=O)O)C2)sc1-c1noc(-c2ccc(Oc3ccccc3)cc2)n1` it is 3.98 µM (active). Still for that read-out and setting: the result for `CC/C=C\CC1C(=O)C=CC1(CCCCCCCC(=O)O)OC(C)=O` (stereo not given) reads 7.08 µM (active). Consider `C=C1CCC2C(C)(C)C(O)CCC2(C)C1CCC(C)CCO` (stereo not given), for which the Potency in [1] was 7.08 µM (active).

For the molecule `O=C(O)c1ccc(CN2CCC(CN[C@@H]3C[C@H]3c3ccccc3)CC2)cc1`, the Potency result in [1] was “inactive”. Turning to `C=CC(=O)N1CCN(C(=O)CNc2cc(I)c(Cl)cc2O)CC1`, the Potency result in assay [1] is “inactive”.

As for `C=C[C@]1(C)C=C2CCC3C(C)(CCC[C@@]3(C)C(=O)O)C2CC1` (stereo not given in full), in assay [1], the Potency was 12.6 µM (active). Still for that read-out and setting: the result for `CCCC(=O)NCCc1csc(-c2ccc(Cl)cc2)n1` reads “inactive”. Same read-out and setting: the result for `CC(O)c1cc(C(=O)N[C@@H](C)Cn2ccc(-c3ccc(C#N)c(Cl)c3)n2)n[nH]1` (stereo not given in full) reads “inactive”; that for `COc1ccccc1NC(=O)OCC1CCN(C(=O)OC(C)(C)C)CC1`, “inactive”; that for `CCCC1(c2ccccc2)NC(=O)N(CC(=O)N(C)Cc2c(F)cccc2Cl)C1=O` (stereo not given), “inactive”. For the molecule `CC(=O)O[C@@H]1[C@@H](O)[C@H](O[C@H]2CC[C@]34C[C@]35CC[C@]3(C)[C@@H]([C@@]6(C)CC[C@@H](C(C)(C)O)O6)[C@@H](O)C[C@@]3(C)[C@@H]5C[C@H](O[C@@H]3O[C@H](CO)[C@@H](O)[C@H](O)[C@H]3O)[C@H]4C2(C)C)OC[C@H]1O`, in [1], the Potency entry was “inactive”.

Take `CC(=O)c1ccc(O[C@@H]2O[C@H](CO)[C@@H](O)[C@H](O)[C@H]2O)cc1`: the Potency result in [1] is “inactive”. Take `CCOc1cc(CC(=O)NC(CC(C)C)c2ccccc2N2CCCCC2)ccc1C(=O)O` (stereo not given): the Potency in assay [1] was 20 µM (active).

For the molecule `CC(c1ncncc1F)C(O)(Cn1cncn1)c1ccc(F)cc1F` (stereo not given), the Potency result in assay [1] is “inactive”. `C[C@@H]1O[C@@H](O[C@H]2[C@H](OC(=O)[C@]34CCC(C)(C)C[C@H]3C3=CCC5[C@@]6(C)C[C@H](O)[C@H](O[C@@H]7O[C@H](CO)[C@@H](O)[C@H](O)[C@H]7O)[C@@](C)(CO)C6[C@H](O)C[C@@]5(C)[C@]3(C)CC4)OC[C@H](O)[C@@H]2O)[C@H](O)[C@H](O)[C@H]1O[C@@H]1OC[C@@H](O)[C@H](O[C@@H]2OC[C@](O)(CO)[C@H]2O)[C@H]1O` (stereo not given in full): in assay [1], the activity change, negative = inhibition was -1.32% [at 19.1 µM].
